PubChem BioAssay (Tox21)
Results filed as inconclusive are left out. Calls of active or inactive are those of the source. Unless noted, calls follow the shape of the dose curve; as a rule, active = well fitted curve in the direction sought with a large enough effect in the repeat runs; inconclusive = weak or mixed curves; inactive = no such curve, though single readings can be large; an effect the other way counts as inactive or inconclusive.

What was measured:
[1] = qHTS assay for small molecules that induce genotoxicity in human embryonic kidney cells expressing luciferase-tagged ATAD5 (AID 651632); also: nearly all actives have a fitted effect of over 15% in size; also: potency is read from the fitted curve at half-maximal effect
Outline: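 Concentration-response screen for ATAD5 upregulation in HEK293T luciferase reporter cells; 16 hr treatment at 37C, then luminescence after 30 min with Amplite at room temperature.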

[2] = qHTS assay for small molecule agonists of the p53 signaling pathway - cell viability (AID 651633; calls by dose curve; also: nearly all actives have a fitted effect of over 30% in size; also: potency is read from the fitted curve at half-maximal effect)
Outline: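 Viability counter-read: CellTiter-Glo luminescence (30 min, room temperature) in the same p53RE-bla plates. These plates had been exposed to compounds for 16 h at 37 C.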

[3] = qHTS assay for small molecule disruptors of the mitochondrial membrane potential (AID 720635); also: potency is read from the fitted curve at half-maximal effect
Outline: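 Mitochondrial membrane potential tracked with Mito-MPS dye, red aggregates (ex 540/em 590 nm) against green monomers (ex 490/em 535 nm). Compound treatment 1 hr at 37C, dye 30 min in HepG2.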

[4] = qHTS assay to test for compound auto fluorescence at 590 nm (red) in HepG2 cells (AID 720674)
Outline: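 1 hr compound incubation on HepG2 cells, 37 C, 5% CO2; plate read ex 540 nm / em 590 nm; intensities reported as Rose Bengal sodium equivalents.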

[5] = qHTS assay to test for compound auto fluorescence at 535 nm (green) in HepG2 cells (AID 720675)
[6] = qHTS assay to test for compound auto fluorescence at 590 nm (red) in HEK293 cells (AID 720679)
Outline: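 Red-channel autofluorescence (Ex/Em 540/590 nm; Rose Bengal sodium reference) was measured after overnight 37C, 5% CO2 exposure of attached HEK293 cells, 2,000 per well in medium with 10% dialyzed FBS.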

[7] = qHTS assay to test for compound auto fluorescence at 535 nm (green) in HEK293 cells (AID 720680)
[8] = qHTS assay to test for compound auto fluorescence at 460 nm (blue) in HEK293 cell free culture (AID 720681)
Outline: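 Blue fluorescence (Ex 405/Em 460 nm, triamterene-equivalent) was read immediately after pin transfer of compound or DMSO into medium (DMEM, 10% FBS) without cells.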

[9] = qHTS assay to test for compound auto fluorescence at 535 nm (green) in HEK293 cell free culture (AID 720682)
Outline: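 Measurement is a direct plate read of green fluorescence (485 nm in, 535 nm out) after compound addition to serum-supplemented DMEM lacking cells, with fluorescein used to express intensities.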

[10] = qHTS assay to test for compound auto fluorescence at 590 nm (red) in HEK293 cell free culture (AID 720683)
Outline: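 Red-channel autofluorescence of compounds in culture medium (DMEM, 10% FBS), no cells, measured at 540/590 nm. Rose Bengal sodium is the reference fluorophore for equivalence.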

[11] = qHTS assay to test for compound auto fluorescence at 590 nm (red) in HepG2 cell free culture (AID 720684)
Outline: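 No cells present: MEM + 10% FBS only. Compound pinned in, red label read (540/590 nm). Activity = fluorescence equivalent to Rose Bengal sodium.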

[12] = qHTS assay to test for compound auto fluorescence at 460 nm (blue) in HepG2 cell free culture (AID 720685)
Outline: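 Cell-free plates of MEM plus 10% FBS received 23 nL compound or DMSO vehicle; blue-channel (405/460 nm) intensity scored against triamterene as reference fluorophore.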

[13] = qHTS assay to test for compound auto fluorescence at 535 nm (green) in HepG2 cell free culture (AID 720686)
[14] = qHTS assay to test for compound auto fluorescence at 460 nm (blue) in HepG2 cells (AID 720687)
Outline: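 Blue-channel autofluorescence (Ex/Em 405/460 nm, triamterene-equivalent) was measured after 1 hr compound exposure at 37 C, 5% CO2. Cells were HepG2, plated overnight at 37 C in MEM plus 10% FBS.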

[15] = target: Glucocorticoid receptor (Homo sapiens) (UniProt P04150); assay: qHTS assay to identify small molecule agonists of the glucocorticoid receptor (GR) signaling pathway (AID 720691; active = well fitted activation curve with a large enough effect in the signal ratio in the repeat runs, not every such curve was filed as active; the % refers to the signal ratio)
Glucocorticoid receptor (Homo sapiens), sequence (P04150 whole entry, looked up): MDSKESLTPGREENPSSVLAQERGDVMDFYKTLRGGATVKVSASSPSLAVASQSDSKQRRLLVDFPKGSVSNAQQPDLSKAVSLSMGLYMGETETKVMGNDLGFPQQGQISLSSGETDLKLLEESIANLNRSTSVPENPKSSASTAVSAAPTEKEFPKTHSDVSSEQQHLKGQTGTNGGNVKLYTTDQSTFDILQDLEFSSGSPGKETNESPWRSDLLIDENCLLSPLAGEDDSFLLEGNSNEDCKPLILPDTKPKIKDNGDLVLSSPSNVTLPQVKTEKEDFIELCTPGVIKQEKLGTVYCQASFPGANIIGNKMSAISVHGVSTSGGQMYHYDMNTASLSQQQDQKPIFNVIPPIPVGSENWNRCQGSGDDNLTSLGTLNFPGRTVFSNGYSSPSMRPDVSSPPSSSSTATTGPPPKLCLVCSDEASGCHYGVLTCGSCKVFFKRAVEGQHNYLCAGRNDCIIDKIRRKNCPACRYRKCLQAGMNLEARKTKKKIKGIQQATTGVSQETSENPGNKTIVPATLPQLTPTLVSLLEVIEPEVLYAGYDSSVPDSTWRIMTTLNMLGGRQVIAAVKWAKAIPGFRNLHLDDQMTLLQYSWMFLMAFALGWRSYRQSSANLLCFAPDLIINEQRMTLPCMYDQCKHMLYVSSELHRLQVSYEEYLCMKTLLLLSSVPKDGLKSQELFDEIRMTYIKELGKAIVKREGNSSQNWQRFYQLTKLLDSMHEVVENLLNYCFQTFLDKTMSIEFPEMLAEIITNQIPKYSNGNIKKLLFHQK
Outline: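 Measures GR pathway activation through a GRE-beta-lactamase reporter stably integrated in HeLa cells, with 18 h compound treatment at 37 C and fluorescence detection using a FRET substrate.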

[16] = qHTS assay for small molecule disruptors of the mitochondrial membrane potential - cell viability (AID 720634; calls by dose curve;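 also: human HepG2 liver cancer cells; series mostly up to about 83 µM; nearly all actives have a fitted effect of over 20% in size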)
Outline: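 In this qHTS format, HepG2 cells plated overnight were pinned with compound, incubated 1 hr, and assayed for ATP luminescence with CellTiter-Glo after m-MPI dye addition.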

[17] = qHTS assay to test for compound auto fluorescence at 460 nm (blue) in HEK293 cells (AID 720678)
Outline: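 Blue-channel (Ex/Em 405/460 nm) intensity measured in HEK293 cultures after overnight compound exposure at 37C; signal expressed relative to triamterene. Cells plated 2,000 per well in 10% dialyzed FBS medium and allowed 4-5 hr to attach.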

[18] = target: Glucocorticoid receptor (Homo sapiens) (UniProt P04150); assay: qHTS assay to identify small molecule antagonists of the glucocorticoid receptor (GR) signaling pathway (AID 720692; active = well fitted inhibition curve with a large enough effect in the signal ratio in the repeat runs, not every such curve was filed as active; the % refers to the signal ratio)
Outline: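 Tox21 10K library screened in concentration-response for blockade of dexamethasone (5 nM final)-induced GRE-bla reporter activity in HeLa cells; 18 h treatment, fluorescence read.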

[19] = qHTS assay for small molecules that induce genotoxicity in human embryonic kidney cells expressing luciferase-tagged ATAD5 - cell viability (AID 651634; calls by dose curve; also: nearly all actives have a fitted effect of over 25% in size; also: potency is read from the fitted curve at half-maximal effect)
Outline: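 15.5 hr compound or vehicle exposure of HEK293T cells expressing luciferase-tagged ATAD5 at 37C; live-cell protease activity is read by fluorescence after 30 min of CellTiter-Fluor.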
% is scaled to controls: 0 for no effect and ±100 for the full control effect.

Cc1cc(C(C#N)c2ccc(Cl)cc2)c(Cl)cc1NC(=O)c1cc(I)cc(I)c1O (configuration not stated)
active: Potency [2] 3.35 µM | Potency [3] 2.37 µM
inactive: Potency [1] | Potency [4] | Potency [5] | Potency [6] | Potency [7] | Potency [8] | Potency [9] | Potency [10] | Potency [11] | Potency [12] | Potency [13] | Potency [14] | Potency [15]

Clc1ccnc(Cl)n1
inactive: Potency [1] | Potency [2] | Potency [16] | Potency [5] | Potency [17] | Potency [6] | Potency [7] | Potency [8] | Potency [9] | Potency [10] | Potency [11] | Potency [12] | Potency [13] | Potency [15] | Potency [18]

CCOc1ccc2ccccc2c1C(=O)N[C@@H]1C(=O)N2[C@@H]1SC(C)(C)[C@@H]2C(=O)O
inactive: Potency [1] | Potency [2] | Potency [16] | Potency [3] | fluorescence, % of fluorescein control [5] -0.0692% [at 18.6 µM] | fluorescence, % of fluorescein [7] 0.0057% [at 18.6 µM] | fluorescence, % of fluorescent control [8] 0.309% [at 18.6 µM] | activity change [9] 0.0527% [at 18.6 µM, stronger effect = higher value] | fluorescence, % of fluorescent control [10] 0.0898% [at 18.6 µM] | fluorescence, % of Rose Bengal [11] -0.0711% [at 18.6 µM] | fluorescence, % of fluorescent control [12] 0.462% [at 18.6 µM] | fluorescence, % of fluorescein control [13] 0.0405% [at 18.6 µM] | fluorescence, % of fluorescent control [14] 0.172% [at 18.6 µM] | Potency [15]

Cc1cccc(C(=O)O)c1O
inactive: Potency [1] | Potency [2] | Potency [16] | Potency [3] | Potency [5] | Potency [17] | Potency [7] | Potency [8] | Potency [9] | Potency [10] | Potency [11] | Potency [12] | Potency [13] | Potency [14] | Potency [15]

C=CC(=O)OCCOC(=O)C=C
active: Potency [1] 21.7 µM | Potency [19] 61.1 µM
inactive: Potency [2] | Potency [16] | Potency [4] | Potency [5] | Potency [17] | Potency [8] | Potency [9] | Potency [10] | Potency [11] | Potency [12] | Potency [13] | Potency [15]

CCCCCCCCCCCCOCCOCCOCCOCCOCCOCCOCCOCCOCCO
inactive: Potency [1] | Potency [4] | Potency [5] | Potency [6] | Potency [7] | Potency [8] | Potency [9] | Potency [10] | Potency [11] | Potency [12] | Potency [13] | Potency [14]
active: Potency [2] 26.6 µM | Potency [3] 19.7 µM

CCCCCC/C=C\CCCCCCCC(=O)O
inactive: Potency [1] | Potency [2] | Potency [19] | Potency [16] | Potency [4] | Potency [5] | Potency [17] | Potency [7] | Potency [8] | Potency [9] | Potency [10] | Potency [11] | Potency [12] | Potency [13] | Potency [14]

c1ccc(C(O[C@@H]2CCCN(CCc3ccc4c(c3)OCO4)C2)c2ccccc2)cc1
inactive: Potency [1] | Potency [2] | Potency [19] | Potency [4] | Potency [5] | Potency [17] | Potency [6] | Potency [8] | Potency [9] | Potency [10] | Potency [11] | Potency [12] | Potency [13] | Potency [14] | Potency [15]
